Screens (PubChem BioAssay)
Shown are actives, neighbours in structure and some others; about 5.3% of the full set was active somewhere.
M18AAP inhibitor: blocks P. falciparum M18 aspartyl aminopeptidase; recombinant PfM18AAP, H-Glu-NHMec fluorogenic cleavage; inhibition, % at 7.35 µM; 290,000 compounds, 1.2% hits;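 active = inhibition above the campaign mean inhibition over all tested compounds plus 3 SD, cut at about 28% in these data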;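 note: 0% = plate median of test compound wells and 100% = 2 mM ZnCl2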
ALR inh: inhibitors of human sulfhydryl oxidase ALR. 290,000 compounds, 3.8% hits. AID 485317. purified ALR, DTT oxidation, H2O2 HRP-luminol luminescence. inhibition, % (concentration not given with the values). P55789;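 active = mean replicate inhibition above about 79%, with every replicate also reaching it, limit read from the data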
Target sequence (P55789 whole entry, looked up): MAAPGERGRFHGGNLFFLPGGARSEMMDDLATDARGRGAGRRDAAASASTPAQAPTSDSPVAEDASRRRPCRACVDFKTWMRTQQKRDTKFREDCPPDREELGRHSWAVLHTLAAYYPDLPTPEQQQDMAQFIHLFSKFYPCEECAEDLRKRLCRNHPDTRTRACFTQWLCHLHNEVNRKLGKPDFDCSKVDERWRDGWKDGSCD
SUMO Mot1 rescue: blocks SUMOylation pathway, rescuing yeast Mot1-301 growth; S. cerevisiae Mot1-301 growth rescue, ATP luminescence, 38.5C; percent above DMSO median, 100 means doubled; growth rescue, % at 18.8 µM; 320,000 compounds, 1% hits; AID 2716;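 active = every valid replicate shows activation above 250% relative to neutral control wells; inactive = the rest, any valid replicate at or below 250%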;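 note: OY570 slx delta 5 strain wells were the positive control but not used for scaling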
HIF act: HIF pathway transcriptional activation; U2OS HRE-luciferase reporter, luminescence; normalized: DMSO 0%, desferrioxamine 100%; activation, % at 7.5 µM (by protocol); 300,000 compounds, 0.32% hits;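 active = mean activation of at least 10% of the iron chelator positive control signal, with at least half of replicates also reaching 10%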
Numbers without * were called inactive; / = no result given.

SMILES | M18AAP inhibitor | ALR inh | SUMO Mot1 rescue | HIF act
O=C(NCc1ccc(F)cc1)c1cc(C(=O)C2CC2)c[nH]1 | -2 | -4 | -2 | 0
Cc1[nH]c2ccccc2c1N=Nc1c(C)n(C)n(-c2ccccc2)c1=O | 6 | 99* | 46 | 1
COC(=O)c1ccccc1NC(=O)C(C)c1ccc([N+](=O)[O-])cc1 (centres undefined) | -4 | -9 | 7 | 0
Brc1ccc(-c2nc3ncccn3c2Nc2ccc3c(c2)OCCO3)o1 | -14 | 98* | / | 1
Cc1ccccc1-c1nc(CS(=O)(=O)CC(=O)NCCCN2CCN(C)CC2)c(C)o1 | 1 | -4 | 5 | 0
CCC[n+]1c(C)sc2c(OC)ccc(OC)c21 | 28* | 26 | -18 | 0
Cn1c(=O)c2c(nc(CN3CCN(c4ccccc4)CC3)n2Cc2ccccc2Cl)n(C)c1=O | 5 | / | / | 1
COc1ccc(C(=O)CCN2CCCCCC2)cc1 | -5 | 54 | -9 | -1
CC1(C)Cc2nc(Cl)c(C(N)=O)cc2CO1 | -7 | -3 | -12 | 0
O=C(Cc1cccs1)Nc1cccc(-c2nc3cc4ccccc4cc3[nH]2)c1 | -6 | 24 | 811* | 4
Nn1c(SCC(=O)NC2CCS(=O)(=O)C2)nnc1-c1ccco1 (centres undefined) | / | -7 | -7 | /
CCN1CCN(C(=O)c2cc(COc3ccc(F)cc3F)on2)[C@@H](C)C1=O | -15 | -3 | -5 | 0
COc1cc2[nH]c(=S)nc(NCc3cccnc3)c2cc1OC | 30* | -3 | -6 | 0
Cc1cc(=O)[nH]c(N/N=C/c2ccc(F)cc2)n1 | 9 | 15 | 3 | 1
O=C(O)Cc1ccc(NC(=O)C2CC=CCC2C(=O)O)cc1 (centres undefined) | -13 | -10 | 625* | 1
Cc1ccc(NNS(=O)(=O)c2ccc(C)cc2)cc1 | 7 | 98* | 236 | 2
Nc1cccc2c1C(=O)N(C(=O)/C=C/c1cccc(Br)c1)C2=O | -12 | / | / | 1
CCC(C)(C)C1CCC(=NNc2nc3ccccc3[nH]2)CC1 (centres undefined) | 22 | 1 | -2 | 4
Cc1ccc(C23CCC(=O)N2C(C(=O)O)CS3)c(C)c1 (centres undefined) | 0 | 0 | 2 | 1
Cc1ccc(C(=O)NCCC(=O)N2CCCC2)cc1 | 0 | -8 | -4 | 3
CN(C)c1ccc(NC(=O)CN2CCN(CC(=O)Nc3ccc(F)cc3)CC2)cc1 | 6 | 99* | 8 | 1
COc1ccc(-c2nc(CCl)cs2)cc1OC | 4 | 99* | -8 | 1
CSC(=O)CC(=O)NC(=O)c1ccccc1 | 7 | 97* | -9 | 0
O=C(/C=C(\O)c1ccccc1)C(=O)NNC(=O)c1ccccc1[N+](=O)[O-] | 14 | 16 | 100 | 2
Cc1ccc(Nc2nc(N)nc(CCl)n2)cc1 | 6 | 7 | 8 | 4
SMILES | M18AAP inhibitor | ALR inh | SUMO Mot1 rescue | HIF act
O=C(c1ccco1)n1nc(-c2ccccc2)nc1NCc1ccco1 | 5 | 78* | 9 | 0
CCn1c(SCC(=O)N/N=C(\C)c2ccncc2)nnc1-c1ccc(C)cc1 | -11 | 32 | -5 | 0
CN1CCN(NC(=O)Nc2ccc(F)cc2)CC1 | -3 | -2 | -3 | 0
CCn1cnc2cc(NCc3ccc(C)cc3)ccc21 | 13 | 87* | 25 | /
Fc1ccc(NCc2n[nH]c(=S)n2Cc2ccccc2)cc1 | 14 | 12 | 426 | 0
CC1=NN(c2ccccc2)C(=O)C1/C=C1\NC(=S)NC1=O (centres undefined) | 10 | 89* | -12 | 0
c1cc2c(cc1-c1csc(NNC3=NCCCCC3)n1)OCCO2 | 41* | 98* | 2 | 1
CC1(c2ccccc2)NC(=O)N(CC(=O)Nc2ccc(S(=O)(=O)Nc3ncccn3)cc2)C1=O (centres undefined) | / | 98* | 9 | 1
COc1ccc(N2CCN(C(=O)CN(Cc3ccccc3)S(C)(=O)=O)CC2)cc1 | 0 | 86* | 36 | 0
COC(=O)CNc1nc(-c2ccccc2F)nc2ccccc12 | 0 | 11 | -9 | 0
CCOC(=O)N1CCN(C(=O)c2ccc3c(c2)N(Cc2ccccc2)CCS3)CC1 | 2 | 98* | 4 | 0
Clc1ccc(N/N=C/c2cccnc2)cc1 | 4 | 99* | 19 | 1
CCCCNS(=O)(=O)c1cccc(S(=O)(=O)N2CCCC2)c1 | 1 | -4 | 303* | /
Cn1ccnc1SCc1cccc([N+](=O)[O-])c1 | 4 | 98* | 1 | 2
c1ccc(-c2nc(-c3ccco3)cs2)nc1 | -15 | 98* | 10 | 2
c1ccc(CSc2nnc3ccc(-c4ccco4)nn23)nc1 | -4 | -1 | -39 | 1
COC(=O)Cc1ccc(NC(=S)NCCCN2CCOCC2)cc1 | 2 | -19 | 3 | 1
CN1CCN(C(N)=NC(=O)c2ccccc2)CC1 | 2 | -4 | 10 | 0
NC(=O)C1CCN(C(=O)CCC(=O)c2ccc(Br)cc2)CC1 | -17 | -8 | / | 1
COc1ccc(C(=O)Nc2ccc(N3CCCCCC3)cc2)cc1S(=O)(=O)N1CCOCC1 | / | 98* | -9 | /
CC(C)(C)n1nc2c(c1NC(=O)c1c(F)cccc1F)CS(=O)(=O)C2 | -13 | -3 | 9 | 0
O=C(CSc1nc2ccccc2s1)NCc1ccc2c(c1)OCO2 | 2 | 98* | 7 | 0
Cc1cc(Cl)n2c(nc3cc(F)c(F)cc32)c1C#N | -88 | / | / | 9.5*
O=C1NC(C(=O)O)=CC(c2ccc([N+](=O)[O-])cc2)N1 (centres undefined) | 12 | 78* | -4 | 0
COc1c(C)cccc1C(=O)Nc1ccc(CN2CCCCC2)cc1 | 1 | 94* | 7 | 2
SMILES | M18AAP inhibitor | ALR inh | SUMO Mot1 rescue | HIF act
COc1ccc(NC2CCCN(C(=O)c3cc(C)nc4cc(F)ccc34)C2)cc1 (centres undefined) | 1 | 99* | -9 | -1
O=C(O)c1cc(O)c2c(c1)C(=O)c1cccc(O)c1C2=O | 28* | -37 | -15 | 0
Cc1nn(-c2cc(N3CCCCC3)ccc2N)c(=O)c2ccccc12 | -3 | 99* | -12 | 0
Cc1cc(-c2nnc(SCC(=O)Nc3nc(-c4ccc(Cl)cc4)cs3)o2)no1 | 9 | 99* | -8 | 1
CCc1ccc(OCC(=O)Nc2cccc3c2CCCC3)cc1 | -2 | -8 | 6 | 0
COc1cccc(NC(=O)c2cc(OC)c(OC)c(OC)c2Br)c1 | -3 | 97* | 8 | 0
